Records with an inconclusive call do not appear. Calls of active or inactive are those of the source. Calls follow the shape of the dose curve; as a rule, active = well fitted activation curve with a large enough effect; inconclusive = small, poorly fitted or top-dose-only effect; inactive = no such curve, though single readings can be large or run the other way.
Potency is read from the fitted curve at half-maximal effect.

A short description of the assay: qHTS Assay for Identifying a Potential Treatment of Ataxia-Telangiectasia: Secondary assay (no NCS) hit validation.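 Also: phosphorylated KAP1 signal as a proxy for ATM-like kinase activity.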 As to activation: 0% is about no effect. As to conditions: A-T patient fibroblasts, AlphaLISA, no DNA damage added, 90 min; series mostly up to 76.9 µM; activation: at the top concentration. Summed up: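 hTERT-immortalized A-T patient fibroblasts (F2112), 500 cells/well, exposed to compounds at up to 76.7 uM final without NCS at 37C. KAP-1 phosphorylation measured by AlphaLISA after lysis and 6 h detection at 25C.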
(Quantitative high-throughput screening tests each substance at several concentrations.)
In the case of `CC1=NOC2(C1)N(C)c1ccccc1C2(C)C` (stereo not drawn), the “activation” value is 3.23% (inactive).
Same read-out and setting: the same measure for `COc1ccc(C2(C)CC(C)(C)Nc3ccccc32)cc1` (stereo not drawn): -1.08% (inactive); for `Cc1cccc(C)c1NC(=O)COC(=O)c1cc(=O)c2ccccc2o1`: 26.3% (inactive).
Regarding `COc1cccc(/C=N/NC(=O)c2cc3cc([N+](=O)[O-])ccc3s2)c1O`, the Potency was 46.3 µM (active).
On the same count and under the same terms, the same measure for `CCOc1ccccc1CNC(=O)Cn1c(=O)oc2ccccc21`: 32.8 µM (active).
For `CC1CCCC(C)N1CCCNC(=O)Cn1ncc2c3ccccc3n(C)c2c1=O` (stereo not drawn), the Potency is 14.6 µM (active).
Regarding `CSc1nc2ccccc2nc1N(C)S(=O)(=O)c1ccc(C)cc1`, the Potency is 36.8 µM (active).
For `C=CCOC(=O)C1=C[C@H](c2coc3ccccc3c2=O)C[C@H](OCc2ccc(CO)cc2)O1`, the “activation” value is 15.3% (inactive).
On to `CCOC(=O)Cn1c(-c2ccccc2)cc(SC)c(C#N)c1=O`, for which the “activation” value is 8.6% (inactive).
Turning to `COc1cc(CCC(=O)OCC(=O)N2CCc3ccccc32)cc(OC)c1OC`, the “activation” value was -4.35% (inactive).
On the same count and under the same terms, the same measure for `COc1cccc(C(=O)NOCc2ccc(C)cc2)c1OC`: -4.24% (inactive).
For the compound `S=c1[nH]nc(COc2ccccc2)n1/N=C/c1ccccc1Cl`, the “activation” value is -19.5% (inactive).
As to `COc1ccc(-n2c(C)cc(=O)[nH]c2=O)cc1`, the “activation” value was 1.08% (inactive).
The same measure, in the same setting: the same measure for `Cc1c(Cc2ccccc2)c(NCCCO)n2c(nc3ccccc32)c1C#N`: 9.57% (inactive); for `COc1ccc(NS(=O)(=O)c2ccc(N3CC(O)=C(c4ccccc4)C3=N)cc2)cc1`: -5.38% (inactive).
Still for that read-out and setting: the same measure for `Cc1ccc(-c2noc(CCC(=O)NC3CCN(Cc4ccccc4)CC3)n2)cc1`: 4.3% (inactive); for `COc1cccc(CNCc2ccc(OC)c3ccccc23)c1OC`: -18.3% (inactive).
For the compound `COc1ccc(N(C)S(=O)(=O)c2cccc(C(=O)OCC(=O)NCc3ccccc3OC)c2)cc1`, the “activation” value was 1.74% (inactive).

Source of the values: PubChem BioAssay AID493201 (National Center for Advancing Translational Sciences (NCATS), 2011).
